{"source": "ChEMBL document CHEMBL4513216", "about": "“Probing the Open Global Health Chemical Diversity Library for Multistage-Active Starting Points for Next-Generation Antimalarials” (ACS Infect Dis, 2020)", "note": "Among all 69,000 compounds or so, about 8,600 (12%) showed an effect of 50% or more. The full list was thinned out, with strong results kept by preference.", "data": [{"system": "Plasmodium berghei", "test": "Screen against P. berghei liver stage (PbLuc), transformed with Luciferase, at 10uM", "format": "functional, HepG2", "details": "tested at 10 uM", "units": {"INHIBITION": "%"}, "values": [{"smiles": "O=C(c1cscn1)N1CCc2ncc(CN3CCCC3)n2CC1", "INHIBITION": 23.1}, {"smiles": "CC(C)(C)Oc1ccncc1NCc1cscn1", "INHIBITION": 70.3}, {"smiles": "CC(c1ccccc1Cl)N(C(=O)CSCC(N)=O)C1CC1", "note": "(stereo not drawn)", "INHIBITION": 30.4}, {"smiles": "CN(CC(O)CO)c1nc(-c2cccnc2)nc2c1CCNC2", "note": "(stereo not drawn)", "INHIBITION": 26.1}, {"smiles": "CC(C)(C)NC(=O)c1nn(C2CCS(=O)(=O)C2)c2c1CCCC2", "note": "(stereo not drawn)", "INHIBITION": 28.4}, {"smiles": "O=C(NCC1(O)COCCN(Cc2ccc(O)cc2)C1)c1cnccn1", "note": "(stereo not drawn)", "INHIBITION": -42.9}, {"smiles": "O=C(C1CCCCN1Cc1nccn1CC(F)(F)F)N1CCCC1", "note": "(stereo not drawn)", "INHIBITION": 58.9}, {"smiles": "CC(Cn1cncn1)NC(=O)NCC(C)(C)c1ccc(F)cc1", "note": "(stereo not drawn)", "INHIBITION": 64.5}, {"smiles": "c1cc(COC[C@H]2CCC[C@]23CNCCO3)ccn1", "INHIBITION": 53}, {"smiles": "COc1cccc(CN2CCC(c3nn(CCN)c4nccnc34)C2)c1", "note": "(stereo not drawn)", "INHIBITION": 7.52}, {"smiles": "CC(=O)N(CCc1ccccc1)CC(=O)NC(C)(C)C#N", "INHIBITION": 59.7}, {"smiles": "CN(C)[C@@H]1CCN(S(=O)(=O)C2CC2)[C@H]1Cc1ccccc1", "INHIBITION": 27.5}, {"smiles": "c1ccc2c(Cc3nnc([C@H]4CCN(C5CCC5)C4)o3)c[nH]c2c1", "INHIBITION": -4.88}, {"smiles": "CCCN(CCc1ccccn1)C(=O)Cn1cnnn1", "INHIBITION": -17.8}, {"smiles": "O=C(c1cscn1)N1CCCC2(CCN2Cc2cccc(F)c2)C1", "note": "(stereo not drawn)", "INHIBITION": 64.7}, {"smiles": "c1ccc(CCCN2CCN(c3ccc4nncn4n3)CC2)cc1", "INHIBITION": 74.7}, {"smiles": "CCCc1nc(CN(CC)C(=O)c2ccc(S(C)(=O)=O)cc2)no1", "INHIBITION": 19.8}, {"smiles": "CN(Cc1c(F)cccc1Cl)C(=O)CN(C)C1CCc2ccccc21", "note": "(stereo not drawn)", "INHIBITION": 85.1}, {"smiles": "CC(NC(=O)C1CCN(C(C)C)CC1)c1nncn1C1CCCC1", "note": "(stereo not drawn)", "INHIBITION": 17.8}, {"smiles": "CC(=O)N1CCC(c2cncc(N3CCCCCC3)n2)CC1", "INHIBITION": 17.4}, {"smiles": "COC1CCN(c2ccc(F)cc2CN(C)C(C)C(N)=O)CC1", "note": "(stereo not drawn)", "INHIBITION": 7.3}, {"smiles": "CCO[C@@H]1CCN(C(=O)N(C)C)[C@@H]1Cc1cnn(C)c1", "INHIBITION": 12.4}, {"smiles": "CCN1CCCC(C)(C(=O)NCc2nccn2Cc2ccccc2)C1", "note": "(stereo not drawn)", "INHIBITION": 47.2}, {"smiles": "CCOCC1CN(Cc2ccc(OC)cc2)Cc2nn(C)cc21", "note": "(stereo not drawn)", "INHIBITION": 30.7}, {"smiles": "COc1ccc(C(=O)N(c2ccc(OC)c(F)c2)C(C)C)cn1", "INHIBITION": 75.2}, {"smiles": "COCCNc1ccc(CC2CCCN(C3CCOCC3)C2)nn1", "note": "(stereo not drawn)", "INHIBITION": 7.71}, {"smiles": "Cc1cccc(C(C(=O)NC(C)(C)CN2CCOCC2)N(C)C)c1", "note": "(stereo not drawn)", "INHIBITION": -17.8}, {"smiles": "CC(=O)CSc1nc2c(cnn2CCO)c(=O)[nH]1", "INHIBITION": -8.41}, {"smiles": "CC(NCc1c(C(C)C)nn(C)c1N(C)C)C(=O)NC1CCCC1", "note": "(stereo not drawn)", "INHIBITION": -5.94}, {"smiles": "O=C(NC1CC1)[C@@H]1CCO[C@@H]2CCN(Cc3ccsc3)C[C@H]21", "INHIBITION": 27.3}, {"smiles": "OCC1N(Cc2ccc(F)cc2)C2CCC1(O)CC2", "note": "(stereo not drawn)", "INHIBITION": 39.6}, {"smiles": "Cc1ccc(CN2CCn3c(C(=O)N(C)C)cnc3C2)s1", "INHIBITION": 42.1}, {"smiles": "Cc1csc(CN2C[C@@H]3CN(CC4CCOCC4)CCO[C@@H]3C2)n1", "INHIBITION": 47.5}, {"smiles": "CC(C)N1CCN(C(=O)c2csc3nc(-c4ccc(Cl)cc4)cn23)CC1", "INHIBITION": 37.9}, {"smiles": "c1ccc(-c2nc3c(c(NCCn4ccnn4)n2)CCNCC3)nc1", "INHIBITION": -3.01}, {"smiles": "CCCn1nc(C(=O)N(C)Cc2cnn(C)c2)ccc1=O", "INHIBITION": 48.7}, {"smiles": "Cc1nc(C)n(CC2CCCN(Cc3cccnc3)C2)n1", "note": "(stereo not drawn)", "INHIBITION": -14.6}, {"smiles": "N[C@H]1CN(S(=O)(=O)c2ccccc2)C[C@@H]1C1CC1", "INHIBITION": 58.3}, {"smiles": "O=C(CC1CC1)NCc1cn2c(n1)CN(Cc1nccs1)CC2", "INHIBITION": 33.4}, {"smiles": "CO[C@@H]1CCN(C(=O)c2ccccn2)[C@H]1Cc1ccccc1", "INHIBITION": -15.1}, {"smiles": "Cc1ccsc1CN(CCCN(C)C)Cc1ccccn1", "INHIBITION": 2.6}, {"smiles": "COc1ccc(CCN2CCCC(CN(C)Cc3[nH]cnc3C)C2)cc1", "note": "(stereo not drawn)", "INHIBITION": 16.3}, {"smiles": "O=C(CO)N1CCCn2nnc(Cn3cccn3)c2C1", "INHIBITION": 12.1}, {"smiles": "Cc1csc([C@@H]2C[C@H]3CN(c4ncc(F)cn4)C[C@H]3O2)n1", "INHIBITION": 22.6}, {"smiles": "CN(C)c1nc2c(c(N(C)C)n1)CCN(C(=O)CN1C[C@H]3CC[C@@H]1C3)C2", "INHIBITION": 11.7}, {"smiles": "Cc1cccc(C2(CNC(=O)CCN3C(=O)CCC3=O)CCCC2)c1", "INHIBITION": 36.4}, {"smiles": "Cc1nn(CCO)c(C)c1CNC1CCCCc2ccccc21", "note": "(stereo not drawn)", "INHIBITION": 17.8}, {"smiles": "CN(C)CCN1CCOCC2(C1)CN(Cc1ccco1)CCO2", "note": "(stereo not drawn)", "INHIBITION": 26.7}, {"smiles": "CC(C)Nc1nc2c(c(NC3CC3)n1)CN(C(=O)c1ccncc1)CC2", "INHIBITION": 5.36}, {"smiles": "Cc1nc(C)n(C2CCCN(C(=O)c3ccc(O)nc3)C2)n1", "note": "(stereo not drawn)", "INHIBITION": 16.1}, {"smiles": "NC(=O)c1cc(C2CCCN(C(=O)CCc3ccncc3)C2)n[nH]1", "note": "(stereo not drawn)", "INHIBITION": -51.5}, {"smiles": "COc1cccc(-n2cc(CN(C)Cc3ccnc(C(C)C)n3)cn2)c1", "INHIBITION": 15.005}, {"smiles": "c1ccc(OC[C@]23COC[C@H]2CN(c2ncccn2)C3)nc1", "INHIBITION": 31.9}]}]}
